# Experimental data as given in PubChem BioAssay (Tox21).
# Records with an inconclusive call do not appear. Entries that show only a call come without a potency. Calls of active or inactive are those of the source. Calls come from the whole dose curve; as a rule, active = well fitted inhibition curve with a large enough effect in the repeat runs; inconclusive = weak or mixed curves; inactive = no such curve, though single readings can be large or run the other way.
# Target: Cytochrome P450 3A4 (Homo sapiens) (UniProt P08684)
# Sequence (P08684 whole entry, looked up): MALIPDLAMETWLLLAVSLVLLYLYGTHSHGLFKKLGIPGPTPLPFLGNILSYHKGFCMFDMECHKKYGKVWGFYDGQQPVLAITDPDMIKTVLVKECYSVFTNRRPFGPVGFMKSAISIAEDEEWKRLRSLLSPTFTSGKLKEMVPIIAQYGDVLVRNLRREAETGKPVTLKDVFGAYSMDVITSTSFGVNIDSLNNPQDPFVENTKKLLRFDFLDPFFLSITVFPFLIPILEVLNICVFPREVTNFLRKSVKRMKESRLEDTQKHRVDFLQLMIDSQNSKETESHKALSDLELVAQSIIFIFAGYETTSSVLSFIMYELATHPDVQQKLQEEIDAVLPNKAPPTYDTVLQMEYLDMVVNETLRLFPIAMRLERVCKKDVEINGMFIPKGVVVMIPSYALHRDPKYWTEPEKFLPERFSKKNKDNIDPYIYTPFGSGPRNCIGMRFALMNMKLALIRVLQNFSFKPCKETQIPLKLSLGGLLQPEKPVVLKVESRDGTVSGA
# Test: Cytochrome P450 Family 3 Subfamily A Member 4 (CYP3A4) small molecule antagonists: luciferase reporter qHTS assay (AID 1671201); note: nearly all actives have a fitted effect of over 50% in size
# Conditions: P450-Glo CYP3A4 enzyme, luciferin luminescence, 1 h; series mostly up to 115 µM
# How it was run: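 Enzyme and proluciferin substrate are mixed with test chemicals for 10 min, then NADPH regeneration system drives turnover for 1 h at room temperature. A detection reagent halts the reaction; luminescence after 20 min gives relative activity.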
# Potency is the fitted concentration of half-maximal effect.
SMILES,Potency,"activity change, negative = inhibition"
COc1cccc(OC)c1C(=O)O,inactive,
CCC(COC(=O)CCS)(COC(=O)CCS)COC(=O)CCS,3.56 µM (active),
CC1=CCC(=C(C)C)CC1,20 µM (active),
CC(C)(C)C1CCC(=O)CC1,inactive,
C=CCn1c(=O)n(CC=C)c(=O)n(CC=C)c1=O,2.82 µM (active),
CCC(CC)C(C)CCOC(C)=O (stereo unspecified),inactive,
Oc1cc(Cl)cc(Cl)c1Cl,inactive,
CC(C)(C)c1ccc(C(O)CCCN2CCC(C(O)(c3ccccc3)c3ccccc3)CC2)cc1 (stereo unspecified),inactive,
CCCCCCC1CCCC(=O)O1 (stereo unspecified),inactive,
C1CCC(SSC2CCCCC2)CC1,inactive,
Cc1c(C)c2c(c(C)c1OC(=O)c1cccnc1)CC[C@@](C)(CCC[C@H](C)CCC[C@H](C)CCCC(C)C)O2,inactive,
O=C(O)Cc1ccccc1Nc1c(Cl)cccc1Cl,inactive,
FC(F)(F)c1cccc(Cl)c1,inactive,
C=CCCC(=O)/C=C/C1C(C)=CCCC1(C)C (stereo unspecified),17.8 µM (active),
CC(C)Cn1cnc2c(N)nc3ccccc3c21,,54.2% [at 23.6 µM] (inactive)
O=C(O)O,,0.224% [at 10.5 µM] (inactive)
